DT40 TDP1 CPT – DT40-hTDP1 cell growth loss with CPT; chicken DT40 Tdp1-/-;hTDP1 cells + 20 nM CPT, ATP luminescence, 48 h; Potency, µM (doses to about 46.2 µM), without a hit: top-dose activity change, negative = growth inhibition, most hits filed as inhibitors; 420,000 tested, 12% active; AID 686979; further: on the % scale 0 is the no-effect control and ±100 the full control effect; nearly all actives have a fitted effect of over 55% in size
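Chicken DT40 Tdp1-/- cells complemented with human TDP1, 400 cells/well, exposed to compounds plus 20 nM camptothecin for at least 48 h at 37 C; viability read as ATP content by CellTiter-Glo luminescence.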
TDP1 cell noCPT – qHTS for Inhibitors of human tyrosyl-DNA phosphodiesterase 1 (TDP1): qHTS in cells in absence of CPT | AID 686978, 2013 | 420,000 tested, 15% active | Potency, µM (doses to about 46.2 µM), for inactives: at the highest dose activity change, negative = growth inhibition, usual class: inhibitors | DT40 Tdp1-/- hTDP1 cells, no CPT, ATP luminescence, 48 h; further: on the % scale 0 is the no-effect control and ±100 the full control effect; nearly all actives have a fitted effect of over 55% in size
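A cellular qHTS used chicken DT40 cells lacking endogenous Tdp1 but carrying stably transfected human TDP1. Compounds were applied without camptothecin, and cell growth kinetics were judged by ATP-dependent luminescence after ≥48 hr.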
ClpP mod – qHTS Assay for Activators of ClpP; ATP-dependent Clp protease proteolytic subunit (Bacillus subtilis (strain 168)), P80244; purified B. subtilis ClpP, FRET peptide cleavage, 20 min; Potency, µM (doses to about 57.5 µM), for the others: at the top dose activity change, negative = active; 340,000 tested, 1.9% active; AID 651965, 2013; active means well fitted falling curve with a large enough effect; inconclusive means small, poorly fitted or top-dose-only effect; inactive means no such curve, though single readings can be large or run the other way; further: the source files actives as falling curves though it sought activators and does not explain the sign; nearly all actives have a fitted effect of over 65% in size
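FRET quenching reversal measured ClpP activation: 10 microg/mL B. subtilis ClpP at pH 8 with the FRET-FV decapeptide, read at 430 nm after 320 nm excitation. The 20-min minus 0-min signal was scaled between DMSO/no-enzyme wells and ADEP (5.8 microM final).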
TDP1 block – blocks human tyrosyl-DNA phosphodiesterase 1; Q9NUW8; recombinant TDP1, AlphaScreen DNA substrate cleavage; Potency, µM (doses to about 130 µM), for inactives: top-dose activity change, negative = inhibition, hits mostly inhibitors; 350,000 tested, 0.28% active; further: on the % scale 0 is the no-effect control and ±100 the full control effect; nearly all actives have a fitted effect of over 40% in size
Target sequence (Q9NUW8 whole entry, looked up): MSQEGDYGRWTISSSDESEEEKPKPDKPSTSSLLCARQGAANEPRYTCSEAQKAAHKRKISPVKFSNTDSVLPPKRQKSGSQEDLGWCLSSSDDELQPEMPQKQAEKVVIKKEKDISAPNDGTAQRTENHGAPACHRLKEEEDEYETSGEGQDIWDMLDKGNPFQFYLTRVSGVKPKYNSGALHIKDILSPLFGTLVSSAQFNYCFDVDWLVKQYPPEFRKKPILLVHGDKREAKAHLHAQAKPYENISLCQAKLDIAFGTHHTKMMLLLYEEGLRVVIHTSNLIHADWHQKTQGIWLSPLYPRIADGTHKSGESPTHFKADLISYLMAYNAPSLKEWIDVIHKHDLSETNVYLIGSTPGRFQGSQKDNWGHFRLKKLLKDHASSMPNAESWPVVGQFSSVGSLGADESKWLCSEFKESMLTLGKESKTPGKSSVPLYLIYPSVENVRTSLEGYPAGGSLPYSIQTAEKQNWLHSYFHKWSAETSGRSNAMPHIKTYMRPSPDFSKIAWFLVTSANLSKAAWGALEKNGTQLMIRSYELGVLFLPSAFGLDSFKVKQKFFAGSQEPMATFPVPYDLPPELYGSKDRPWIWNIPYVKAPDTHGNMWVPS
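Signal: AlphaScreen proximity between streptavidin donor and anti-FITC acceptor beads on intact substrate. Reaction: Tdp1 1 nM, substrate 15 nM final, 5 min RT after 15 min compound preincubation.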
An asterisk follows results filed as active; [ ] = remark or other dose. Compounds with a hit are over-represented: about 17% of the library has one in this group of screens. Unless noted, the call rests on the fitted dose curve; in most records, active means well fitted curve in the direction sought with a large enough effect; inconclusive means small, poorly fitted or top-dose-only effect, or another doubt; inactive means no such curve, though single readings can be large; an effect the other way counts as inactive or inconclusive. Potency means the concentration at half of the fitted maximal effect.

`CCC(C(=O)OCC(=O)c1ccc2c(c1)NC(=O)CO2)c1ccccc1` (stereo not given) gave DT40 TDP1 CPT -17.9%, TDP1 cell noCPT 20.6µM* and TDP1 block -5.3%.
Screening C=C1CSc2nc(=O)c3c(C)c(C)sc3n21 returned DT40 TDP1 CPT -0.4%, TDP1 cell noCPT -1.1%, ClpP mod 15.8µM* and TDP1 block 3.3%.
O=C(NCCc1ccccc1)C(=O)NCC(c1cccnc1)N1CCN(c2ccccc2F)CC1 (stereo not given) was read as DT40 TDP1 CPT 20.6µM*, TDP1 cell noCPT inconclusive, ClpP mod -0.7% and TDP1 block -2.6%.
For Cc1ccc(NC(=O)C(Cc2ccccc2)N2C(=O)C3C4CCC(C4)C3C2=O)cc1Cl (stereo not given) the results were DT40 TDP1 CPT inconclusive, TDP1 cell noCPT inconclusive, ClpP mod -5.6% and TDP1 block 5.9%.
`CC1(C(=O)Nc2cccc(Oc3ccccc3)c2)CCN1Cc1ccccc1OC(F)F` (stereo not given) gave DT40 TDP1 CPT inconclusive, TDP1 cell noCPT inconclusive and ClpP mod -6.8%.
Screening N#Cc1nc(/C=C/c2ccc(F)cc2)oc1N1CCCCCC1 returned DT40 TDP1 CPT inconclusive, TDP1 cell noCPT inconclusive, ClpP mod 4.3% and TDP1 block 7.0%.
`CCn1cc2nc(SCc3ccccc3Cl)n(Cc3ccc(OC)cc3)c(=O)c2n1` gave DT40 TDP1 CPT 25.9µM*, TDP1 cell noCPT 14.6µM*, ClpP mod -3.2% and TDP1 block 2.6%.
For CCOC(=O)Nc1ccc(=O)n(Cc2c(Cl)cccc2Cl)c1 the results were DT40 TDP1 CPT -2.3%, TDP1 cell noCPT 9.1%, ClpP mod 28.2µM* and TDP1 block 0.0%.
CCc1nc2ccc(C(=O)NCCc3ccccn3)cn2c1N(CCC(C)C)CCN(C)C was read as DT40 TDP1 CPT -22.8%, TDP1 cell noCPT inconclusive and ClpP mod 0.9%.
For O=C(/C=C/c1ccccc1)NC(=S)Nc1ccc(N2CCOCC2)c(Cl)c1 the results were DT40 TDP1 CPT inconclusive, TDP1 cell noCPT inconclusive, ClpP mod -6.4% and TDP1 block 5.2%.
For CC(C)CNC(=O)COc1ccc(Sc2ccc(OCC(=O)NCC(C)C)cc2)cc1 the results were DT40 TDP1 CPT inconclusive, TDP1 cell noCPT 1.64µM*, ClpP mod 1.3% and TDP1 block -2.7%.
For O=C(CCCSc1nnnn1-c1ccccc1)c1ccc(F)cc1 the results were TDP1 block -7.5%.
For CCN(C(=O)Cn1c(=O)oc2cc(S(=O)(=O)N3CCCCC3)ccc21)c1ccccc1 the results were DT40 TDP1 CPT -5.6%, TDP1 cell noCPT -27.9%, ClpP mod -1.9% and TDP1 block 2.0%.
COc1cccc(-c2cnc3c(NC=O)cc(-c4ccc(OC)cc4OC)cn23)c1 was read as DT40 TDP1 CPT 0.0146µM*, TDP1 cell noCPT 0.0206µM* and ClpP mod -1.0%.
Screening O=C(Nc1cccc(-c2nc3ccccc3s2)c1)c1cc(-n2cnnc2)ccc1Cl returned DT40 TDP1 CPT 9.2µM*, TDP1 cell noCPT 16.4µM*, ClpP mod -6.1% and TDP1 block 7.3%.
`CCc1cc(Cl)c(OC)c(C(=O)NC[C@@H]2CCCN2CC)c1O` gave DT40 TDP1 CPT inconclusive, TDP1 cell noCPT 25.9µM*, ClpP mod -13.0% and TDP1 block 4.1%.
CCCn1c(N)c(C(=O)CN(C)CC(=O)Nc2ccccc2C(F)(F)F)c(=O)[nH]c1=O was read as DT40 TDP1 CPT 14.6µM*, TDP1 cell noCPT 20.6µM*, ClpP mod 0.3% and TDP1 block -2.2%[56.1 µM].
For O=C(NCc1cccnc1)/C(=C/c1ccc([N+](=O)[O-])cc1)NC(=O)c1ccccc1 the results were DT40 TDP1 CPT -14.2%, TDP1 cell noCPT -8.1% and TDP1 block 0.2%.
CN1C(C(=O)Nc2ccc(F)cc2F)=CC(c2ccc3c(c2)OCO3)=NS1(=O)=O was read as DT40 TDP1 CPT inconclusive, TDP1 cell noCPT inconclusive, ClpP mod 0.1% and TDP1 block 0.0%.
`CCOC(=O)C1(Cc2ccccc2)CCCN(Cc2ccncc2)C1` (stereo not given) gave DT40 TDP1 CPT inconclusive, TDP1 cell noCPT inconclusive, ClpP mod 1.2% and TDP1 block -2.6%.
Screening Cc1ccc(N2C(=O)CCC(C(=O)O)C2c2cccs2)cc1 (stereo not given) returned DT40 TDP1 CPT 2.7%, TDP1 cell noCPT -14.0% and TDP1 block 0.0%.
For Cc1nc2sc(C)c(C)c2c(=O)[nH]1 the results were DT40 TDP1 CPT -29.0%, TDP1 cell noCPT 0.4%, ClpP mod -1.4% and TDP1 block 2.1%.
`O=C1c2ccncc2C(=O)N1CNc1ccc(Cl)cc1` gave DT40 TDP1 CPT 3.0%, TDP1 cell noCPT -21.0% and TDP1 block -5.8%.
Screening COc1ccc(-c2c(C)nn3c(N)c(C#N)cnc23)cc1OC returned DT40 TDP1 CPT 7.31µM*, TDP1 cell noCPT 13µM* and TDP1 block 3.0%.
`CC[C@@H]1[C@H]2CCCC(=O)N3CC[C@@H](C[C@@H]1OC(=O)Nc1ccccc1)[C@@H]23` gave DT40 TDP1 CPT 11.2µM*, TDP1 cell noCPT 11.2µM* and ClpP mod -1.6%.
`CC1C(=O)N(Cc2cn(CCC3OCCCO3)nn2)CCS(=O)(=O)N1Cc1ccc(-c2ccc(F)cc2)cc1` (stereo not given) gave DT40 TDP1 CPT 11.6µM*, TDP1 cell noCPT 18.4µM* and ClpP mod 0.3%.
Fc1ccccc1-c1nnc2ccc3ccccc3n12 was read as DT40 TDP1 CPT 1.8% and TDP1 cell noCPT inconclusive.
`CC(=O)N1CCc2c(sc3c2c(=O)n(-c2ccccc2C)c(=O)n3CC(=O)Nc2ccccc2)C1` gave DT40 TDP1 CPT 27.3%, TDP1 cell noCPT 18.7%, ClpP mod 0.4% and TDP1 block 0.0%.
`COc1ccccc1N(C)S(=O)(=O)c1ccc(C(=O)NC2CCCCC2)cc1` gave DT40 TDP1 CPT 14.6µM*, TDP1 cell noCPT inconclusive, ClpP mod 0.8% and TDP1 block -0.7%[56.1 µM].
For C=C[C@H](CC(C)C)N(Cc1ccccc1)S(=O)(=O)N(Cc1ccc(OC)cc1)[C@H](C=C)CC(C)C the results were DT40 TDP1 CPT inconclusive, TDP1 cell noCPT 13µM*, ClpP mod 0.4% and TDP1 block -0.5%.
`CCCC[C@H](CN[C@@H](CNC)[C@H](C)CC)NCCC12CCC(CC1)C2` gave DT40 TDP1 CPT 2.59µM*, TDP1 cell noCPT 3.66µM* and ClpP mod -2.3%.
`CN1CCC(N(C)C(=O)c2cc(S(=O)(=O)N(C)c3ccccc3)ccc2Cl)CC1` gave DT40 TDP1 CPT -13.9%, TDP1 cell noCPT -1.6%, ClpP mod -0.9% and TDP1 block 0.1%.
Screening O=S(=O)(NC(=NCc1ccccc1)c1ccc(F)cc1)c1ccc(Cl)cc1 returned DT40 TDP1 CPT -5.7%, TDP1 cell noCPT -12.7%, ClpP mod -0.9% and TDP1 block 2.4%.
For COc1ccc(C(=O)c2coc3ccc(O)c(CN4CCCC4)c23)cc1 the results were DT40 TDP1 CPT inconclusive, TDP1 cell noCPT inconclusive, ClpP mod 1.4% and TDP1 block 2.6%.

Source: PubChem (National Center for Advancing Translational Sciences (NCATS))
